Measured values reported in ChEMBL document CHEMBL3433997, “St. Jude Leishmania screening dataset” (2016).

molecular target: Hexose transporter 1 (Plasmodium falciparum) (UniProt O97467); assay: ST_JUDE_LEISH: Cytotoxicity at 2uM final concentration against transgenic Leishmania Mexicana promastigotes LmPfHT that are glucose transport deficient and complemented with the Plasmodium falciparum hexose transporter. Activity is measured by DNA content using SYBR green in vitro; format: functional

SMILES	inhibition
FC(F)(F)c1ccc2[nH]c(-c3ccc(-c4cccc(CNCC5CCCO5)c4)cc3)nc2c1 (centres undefined)	2.83%
Cc1cnc(C(=O)Nc2cccc(-c3csc(-c4nc5ccccc5[nH]4)c3)c2)cn1	1.2%
CC(=O)N[C@H](C(=O)Nc1ccc(-c2ccc(-c3nc4cc(C(F)(F)F)ccc4[nH]3)s2)cc1)C(C)C	5.3%
COc1cc2nc(N3CCC(CNC(=O)c4ccc(-c5ccc(-c6noc(C)n6)cc5)cc4)CC3)nc(N)c2cc1OC	45.5%
CCOC(=O)C1CCN(CCOc2cc(NC(=O)/C=C/c3ccccc3Cl)ccc2Br)CC1	6.51%
CCc1cn2c3c(cc(C(=O)N[C@@H](Cc4ccccc4)[C@H](O)CNC(C)(C)CCCC(C)C)cc13)N(C)S(=O)(=O)C2	2.22%
c1csc(-c2nc(NCC3CCCO3)ncc2-c2ccsc2)n1 (centres undefined)	2.71%
CC1CCN(c2nc(C(=O)NCCc3ccc(Cl)c(Cl)c3)c(C(C)C)s2)CC1	0.99%
CCC(=Cc1cccc([N+](=O)[O-])c1)C(=O)NCC1CCN(c2nc3cc(OC)c(OC)cc3c(=N)[nH]2)CC1	7.07%
COc1ccc2nccc(NC(=O)N3CCC(NCCOc4cc(F)cc(F)c4)CC3)c2n1	12.1%
Cc1ccccc1C1CCN(C2CCC(NC(=O)/C=C/c3ccc(C#N)cc3)CC2)CC1 (centres undefined)	4.49%
O=C(NCc1cccc2ccccc12)c1ccc(CNC2CCN(Cc3ccccc3)CC2)cc1	2.12%
N#Cc1ccc(N2CCN(Cc3cccc(-c4cccc(-c5nc6cc(F)ccc6[nH]5)c4)c3)CC2)nc1	5.99%
COc1ccc(-c2onc(C(F)(F)F)c2-c2ccc(Br)cc2)c(O)c1	2.27%
